Data on 20 compounds can be found in PubChem BioAssay (EPA / NIEHS).

“And” between values parts separate entries of the source, which are not always exact repeats. Equal entries are not always repeated. Inconclusive results are not listed. The source made the active and inactive calls. How the source made its calls: active means hit-call score of the fitted dose curve at least 0.9, where 1 is the maximum; inconclusive means response in the unintended direction; inactive means score below 0.9.

Assay [1] has as its target human Protein Tyrosine Phosphatase Non-receptor Type 2 (PTPN2), PTPN2 (gene 5771) (UniProt P17706). In words: NVS_ENZ_hPTPN2: NovaScreen (NVS) Enzymatic Assay for human Protein Tyrosine Phosphatase Non-receptor Type 2 (PTPN2) (AID 2283207). In short, it runs like this:
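Cell-free recombinant enzyme with fluorescent substrate, product separated by electrophoretic mobility shift; read 1 h after dosing. Primary screen single concentration (25 uM) in duplicate; actives followed in concentration series; loss of signal versus DMSO.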

Assay [2] addresses human Sirtuin 3 (SIRT3), SIRT3 (gene 23410) (UniProt Q9NTG7). In words: NVS_ENZ_hSIRT3: NovaScreen (NVS) Enzymatic Assay for human Sirtuin 3 (SIRT3) (AID 2283222). In short, it runs like this: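 Cell-free enzyme assay with recombinant protein and fluorescent substrate, product separated by electrophoretic mobility shift; read 1 hour after dosing. Screened in duplicate at 25 uM, then singleton concentration-response up to 50 uM; loss of signal versus DMSO.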

For assay [3], the target named is human Raf-1 Proto-Oncogene, serine/threonine Kinase (RAF1), RAF1 (gene 5894) (UniProt P04049). Kind of assay: NVS_ENZ_hRAF1: NovaScreen (NVS) Enzymatic Assay for human Raf-1 Proto-Oncogene, serine/threonine Kinase (RAF1) (AID 2283216). The method in brief:
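Cell-free recombinant kinase with specific fluorescent substrate, product separated by electrophoretic mobility shift; read 1 h after dosing. Primary screen at 25 uM in duplicate; hits then run in concentration-response up to 50 uM, fitted as loss of signal versus DMSO.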

Assay [4] has as its target human Sirtuin 2 (SIRT2), SIRT2 (gene 22933) (UniProt Q8IXJ6). In words: NVS_ENZ_hSIRT2: NovaScreen (NVS) Enzymatic Assay for human Sirtuin 2 (SIRT2) (AID 2283217). The method in brief:
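Cell-free recombinant human SIRT2, fluorescent substrate with product separated by electrophoretic mobility shift, 1 hr. Screened in duplicate at 25 uM; hits rerun singly in concentration-response up to 50 uM, relative to DMSO.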

Assay [5] addresses Tyrosine-protein phosphatase non-receptor type 14 (Homo sapiens) (UniProt Q15678). In words: NVS_ENZ_hPTPN14: NovaScreen (NVS) Enzymatic Assay for human Protein Tyrosine Phosphatase Non-receptor Type 14 (PTPN14) (AID 2283206). The method in brief:
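Cell-free recombinant human PTPN14 with fluorescent substrate, read 0.5 h after dosing by fluorescence and electrophoretic mobility shift separating substrate from product. Primary screen at 25 uM in duplicate; hits run to 50 uM maximum; loss of signal versus DMSO.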

Assay [6] concerns the target human Protein Tyrosine Phosphatase Non-receptor Type 4 (PTPN4), PTPN4 (gene 5775) (UniProt P29074). Kind of assay: NVS_ENZ_hPTPN4: NovaScreen (NVS) Enzymatic Assay for human Protein Tyrosine Phosphatase Non-receptor Type 4 (PTPN4) (AID 2283208). In short, it runs like this:
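Cell-free assay of PTPN4 expressed in Sf9 cells, using a fluorescent substrate with product separated by mobility shift; read 1.33 h after dosing. Single-point screen at 25 uM, then concentration-response up to 50 uM. Loss of signal relative to DMSO.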

Assay [7] addresses human Sirtuin 1 (SIRT1), SIRT1 (gene 23411) (UniProt Q96EB6). Kind of assay: NVS_ENZ_hSIRT1: NovaScreen (NVS) Enzymatic Assay for human Sirtuin 1 (SIRT1) (AID 2283219). The method in brief: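 Cell-free recombinant SIRT1 with a fluorescent substrate; substrate and product separated by electrophoretic mobility shift and read by fluorescence intensity, 1 h after dosing. Primary screen at 25 uM in duplicate; hits re-run in concentration-response up to 50 uM, relative to DMSO.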

Assay [8] addresses human Protein Tyrosine Phosphatase Receptor Type M (PTPRM), PTPRM (gene 5797) (UniProt P28827). In words: NVS_ENZ_hPTPRM: NovaScreen (NVS) Enzymatic Assay for human Protein Tyrosine Phosphatase Receptor Type M (PTPRM) (AID 2283215). In short, it runs like this: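 Cell-free recombinant PTPRM with fluorogenic substrate; product separated from substrate by electrophoretic mobility shift and read by fluorescence, 1.33 h after dosing. Primary screen single concentration (25 uM) in duplicate; actives retested in concentration series; loss of signal versus DMSO.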

The target of assay [9] is human Tyrosine Protein Kinase Receptor Tie-2 (Tie2), TEK (gene 7010) (UniProt Q02763). Kind of assay: NVS_ENZ_hTie2: NovaScreen (NVS) Enzymatic Assay for human Tyrosine Protein Kinase Receptor Tie-2 (Tie2) (AID 2283225). The method in brief:
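Recombinant human Tie2 kinase activity was read cell-free by fluorescence with electrophoretic mobility shift, 1 hour after dosing. The screen used 25 uM in duplicate, then concentration-response up to 50 uM. Signal loss was scored against DMSO.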

Assay [10] concerns the target human SRC Proto-Oncogene, Non-receptor Tyrosine Kinase (SRC), SRC (gene 6714) (UniProt P12931). Kind of assay: NVS_ENZ_hSRC: NovaScreen (NVS) Enzymatic Assay for human SRC Proto-Oncogene, Non-receptor Tyrosine Kinase (SRC) (AID 2283223). In short, it runs like this:
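Cell-free kinase activity assay with fluorescent substrate, product separated by electrophoretic mobility shift, read 1 h after dosing. Duplicate single point at 25 uM, then concentration-response up to 50 uM; loss of signal versus DMSO.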

Assay [11] concerns the target human Phosphatase and Tensin Homolog (PTEN), PTEN (gene 5728) (UniProt P60484). In words: NVS_ENZ_hPTEN: NovaScreen (NVS) Enzymatic Assay for human Phosphatase and Tensin Homolog (PTEN) (AID 2283203). In short, it runs like this:
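Cell-free recombinant human PTEN with fluorescent substrate; product separated by electrophoretic mobility shift and read by fluorescence 1 h after dosing. Primary screen in duplicate at 25 uM, actives followed in concentration series versus DMSO.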

Assay [12] concerns the target human Rho Associated Coiled-coil Containing Protein Kinase 1 (ROCK1), ROCK1 (gene 6093) (UniProt Q13464). Kind of assay: NVS_ENZ_hROCK1: NovaScreen (NVS) Enzymatic Assay for human Rho Associated Coiled-coil Containing Protein Kinase 1 (ROCK1) (AID 2283214). The method in brief:
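Cell-free recombinant human ROCK1 activity assay; fluorescent substrate and product separated by electrophoretic mobility shift, read 1 h after dosing. Screened in duplicate at 25 uM; loss of signal versus DMSO baseline scored as inhibition.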

In assay [13] the target is human Protein Tyrosine Phosphatase Non-receptor Type 9 (PTPN9), PTPN9 (gene 5780) (UniProt P43378). In words: NVS_ENZ_hPTPN9: NovaScreen (NVS) Enzymatic Assay for human Protein Tyrosine Phosphatase Non-receptor Type 9 (PTPN9) (AID 2283209). In short, it runs like this:
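Sf9-expressed enzyme in a cell-free assay, fluorescence read 1.33 h after dosing with mobility-shift separation of substrate and product. Tested at 25 uM in duplicate, then up to 50 uM; signal loss versus DMSO.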

Assay [14] addresses Tyrosine-protein phosphatase non-receptor type 13 (Homo sapiens) (UniProt Q12923). Kind of assay: NVS_ENZ_hPTPN13: NovaScreen (NVS) Enzymatic Assay for human Protein Tyrosine Phosphatase Non-receptor Type 13 (PTPN13) (AID 2283205). The method in brief: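 Cell-free assay of recombinant human PTPN13 with a fluorescent substrate, product separated by electrophoretic mobility shift and read 0.5 h after dosing. Primary screen at 25 uM in duplicate, then concentration-response up to 50 uM. Loss of signal fitted against DMSO.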

Assay [15] deals with human Protein Tyrosine Phosphatase Receptor Type B (PTPRB), PTPRB (gene 5787) (UniProt P23467). Kind of assay: NVS_ENZ_hPTPRB: NovaScreen (NVS) Enzymatic Assay for human Protein Tyrosine Phosphatase Receptor Type B (PTPRB) (AID 2283211). The method in brief:
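Recombinant human PTPRB with a fluorescent substrate, product separated by electrophoretic mobility shift; read 1 h after dosing. Primary screen in duplicate at 25 uM; actives then retested in concentration series; loss of signal versus DMSO.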

Assay [16] addresses human Tropomyosin Receptor Kinase A (TRKA), NTRK1 (gene 4914) (UniProt P04629). Kind of assay: NVS_ENZ_hTrkA: NovaScreen (NVS) Enzymatic Assay for human Tropomyosin Receptor Kinase A (TRKA) (AID 2283224). The method in brief:
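Recombinant human TrkA activity read after 1 h by fluorescence with electrophoretic mobility shift separating substrate and product. Primary screen in duplicate at 25 uM; actives were rerun in concentration-response up to 50 uM. Loss of signal versus DMSO.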

In assay [17] the target is human Vascular Endothelial Growth Factor Receptor 1 (VEGFR1), FLT1 (gene 2321) (UniProt P17948). Kind of assay: NVS_ENZ_hVEGFR1: NovaScreen (NVS) Enzymatic Assay for human Vascular Endothelial Growth Factor Receptor 1 (VEGFR1) (AID 2283226). In short, it runs like this: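 Cell-free assay of recombinant human VEGFR1 kinase with substrate, measured 1 h after dosing; fluorescence with electrophoretic mobility-shift separation of substrate and product, referenced to DMSO; primary screen at 25 uM in duplicate, actives then run in concentration series.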

Assay [18] deals with human Protein Tyrosine Phosphatase Receptor Type F (PTPRF), PTPRF (gene 5792) (UniProt P10586). In words: NVS_ENZ_hPTPRF: NovaScreen (NVS) Enzymatic Assay for human Protein Tyrosine Phosphatase Receptor Type F (PTPRF) (AID 2283213). The method in brief:
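Cell-free fluorescence enzyme assay with recombinant protein and substrate; product separated by electrophoretic mobility shift. Read 1 h after dosing, single 25 uM duplicate screen, then concentration-response up to 50 uM; loss of signal vs DMSO.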

Sequence of human Sirtuin 3 (SIRT3), SIRT3 (gene 23410) (Q9NTG7 whole entry, looked up): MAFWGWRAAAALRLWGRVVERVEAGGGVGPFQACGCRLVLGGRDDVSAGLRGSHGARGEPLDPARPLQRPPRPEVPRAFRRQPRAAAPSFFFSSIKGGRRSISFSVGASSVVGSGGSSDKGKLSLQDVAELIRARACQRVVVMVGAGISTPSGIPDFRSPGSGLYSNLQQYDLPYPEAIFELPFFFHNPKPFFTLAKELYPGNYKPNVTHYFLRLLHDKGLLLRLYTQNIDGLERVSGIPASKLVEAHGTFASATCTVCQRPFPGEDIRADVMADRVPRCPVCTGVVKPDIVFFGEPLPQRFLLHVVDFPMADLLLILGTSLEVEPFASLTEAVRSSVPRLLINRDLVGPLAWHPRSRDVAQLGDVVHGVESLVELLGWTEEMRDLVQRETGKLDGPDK
Sequence of human Tyrosine Protein Kinase Receptor Tie-2 (Tie2), TEK (gene 7010) (Q02763 whole entry, looked up): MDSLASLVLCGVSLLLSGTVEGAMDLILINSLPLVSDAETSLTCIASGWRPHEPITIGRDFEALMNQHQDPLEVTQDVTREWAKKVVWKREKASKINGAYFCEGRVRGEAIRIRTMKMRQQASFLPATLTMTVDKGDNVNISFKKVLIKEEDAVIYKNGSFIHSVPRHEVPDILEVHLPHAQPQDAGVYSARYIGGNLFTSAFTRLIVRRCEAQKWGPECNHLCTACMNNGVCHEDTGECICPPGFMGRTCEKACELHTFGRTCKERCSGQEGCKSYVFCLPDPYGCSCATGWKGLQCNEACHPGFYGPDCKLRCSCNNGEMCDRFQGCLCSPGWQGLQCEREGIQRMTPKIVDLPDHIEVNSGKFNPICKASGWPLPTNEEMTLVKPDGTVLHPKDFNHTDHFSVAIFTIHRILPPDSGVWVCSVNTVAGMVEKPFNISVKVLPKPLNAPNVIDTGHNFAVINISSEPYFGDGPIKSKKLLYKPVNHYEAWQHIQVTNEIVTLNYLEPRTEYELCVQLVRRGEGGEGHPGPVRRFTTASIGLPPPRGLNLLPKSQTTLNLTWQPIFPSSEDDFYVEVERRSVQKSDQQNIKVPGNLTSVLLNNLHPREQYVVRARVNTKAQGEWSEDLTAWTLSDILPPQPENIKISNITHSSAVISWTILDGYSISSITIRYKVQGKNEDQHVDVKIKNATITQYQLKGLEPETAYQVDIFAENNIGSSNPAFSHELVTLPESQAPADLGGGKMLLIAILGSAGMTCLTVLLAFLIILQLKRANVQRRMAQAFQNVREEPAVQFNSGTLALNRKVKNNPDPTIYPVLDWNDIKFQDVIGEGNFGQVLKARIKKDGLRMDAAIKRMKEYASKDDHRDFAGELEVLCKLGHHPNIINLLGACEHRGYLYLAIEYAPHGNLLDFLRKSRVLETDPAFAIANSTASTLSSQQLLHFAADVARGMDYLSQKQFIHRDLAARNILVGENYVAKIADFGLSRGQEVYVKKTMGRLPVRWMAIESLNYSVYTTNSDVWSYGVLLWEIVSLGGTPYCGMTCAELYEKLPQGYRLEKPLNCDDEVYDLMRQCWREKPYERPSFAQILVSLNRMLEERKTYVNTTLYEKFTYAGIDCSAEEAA
Sequence of human Sirtuin 1 (SIRT1), SIRT1 (gene 23411) (Q96EB6 whole entry, looked up): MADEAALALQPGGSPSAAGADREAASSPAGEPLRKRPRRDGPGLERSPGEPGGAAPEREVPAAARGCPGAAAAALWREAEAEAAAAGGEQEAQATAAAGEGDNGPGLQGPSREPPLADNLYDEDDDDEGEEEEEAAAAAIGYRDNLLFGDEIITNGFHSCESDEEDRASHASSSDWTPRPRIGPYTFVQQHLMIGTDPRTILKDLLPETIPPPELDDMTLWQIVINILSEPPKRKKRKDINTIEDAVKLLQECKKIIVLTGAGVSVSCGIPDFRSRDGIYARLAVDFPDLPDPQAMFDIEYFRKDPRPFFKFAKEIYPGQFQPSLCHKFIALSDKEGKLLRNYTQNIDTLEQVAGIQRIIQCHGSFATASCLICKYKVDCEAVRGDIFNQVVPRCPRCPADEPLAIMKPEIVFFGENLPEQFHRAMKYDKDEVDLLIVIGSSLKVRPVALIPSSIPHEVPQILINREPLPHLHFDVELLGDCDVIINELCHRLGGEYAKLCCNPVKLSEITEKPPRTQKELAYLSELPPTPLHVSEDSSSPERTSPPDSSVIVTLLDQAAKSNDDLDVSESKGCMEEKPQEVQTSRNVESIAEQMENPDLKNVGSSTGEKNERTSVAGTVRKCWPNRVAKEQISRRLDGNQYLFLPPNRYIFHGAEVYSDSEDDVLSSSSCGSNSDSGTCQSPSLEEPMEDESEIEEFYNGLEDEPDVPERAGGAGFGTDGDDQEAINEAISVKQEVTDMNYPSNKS
Sequence of human Phosphatase and Tensin Homolog (PTEN), PTEN (gene 5728) (P60484 whole entry, looked up): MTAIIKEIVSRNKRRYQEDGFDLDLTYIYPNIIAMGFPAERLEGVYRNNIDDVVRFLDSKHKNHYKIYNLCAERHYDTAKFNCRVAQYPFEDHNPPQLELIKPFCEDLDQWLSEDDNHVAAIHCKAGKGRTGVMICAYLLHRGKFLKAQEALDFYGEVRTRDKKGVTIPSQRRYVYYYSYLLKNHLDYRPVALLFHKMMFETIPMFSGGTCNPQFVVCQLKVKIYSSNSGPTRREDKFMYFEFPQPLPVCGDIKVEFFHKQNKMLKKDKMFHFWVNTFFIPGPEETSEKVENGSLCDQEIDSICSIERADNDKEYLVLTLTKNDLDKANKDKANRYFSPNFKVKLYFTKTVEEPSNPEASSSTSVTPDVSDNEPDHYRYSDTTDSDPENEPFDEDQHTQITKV
Sequence of human Sirtuin 2 (SIRT2), SIRT2 (gene 22933) (Q8IXJ6 whole entry, looked up): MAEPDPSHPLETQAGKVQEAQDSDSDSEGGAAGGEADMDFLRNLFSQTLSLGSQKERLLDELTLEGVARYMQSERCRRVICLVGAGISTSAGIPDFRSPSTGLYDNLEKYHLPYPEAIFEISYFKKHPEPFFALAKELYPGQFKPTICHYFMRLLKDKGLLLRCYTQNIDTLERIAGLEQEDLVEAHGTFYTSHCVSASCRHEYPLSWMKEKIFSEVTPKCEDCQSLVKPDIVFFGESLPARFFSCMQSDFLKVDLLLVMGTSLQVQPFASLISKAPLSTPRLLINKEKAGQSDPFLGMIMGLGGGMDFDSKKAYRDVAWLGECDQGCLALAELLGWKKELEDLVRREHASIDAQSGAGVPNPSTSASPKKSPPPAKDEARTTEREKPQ
Sequence of Tyrosine-protein phosphatase non-receptor type 14 (Homo sapiens) (Q15678 whole entry, looked up): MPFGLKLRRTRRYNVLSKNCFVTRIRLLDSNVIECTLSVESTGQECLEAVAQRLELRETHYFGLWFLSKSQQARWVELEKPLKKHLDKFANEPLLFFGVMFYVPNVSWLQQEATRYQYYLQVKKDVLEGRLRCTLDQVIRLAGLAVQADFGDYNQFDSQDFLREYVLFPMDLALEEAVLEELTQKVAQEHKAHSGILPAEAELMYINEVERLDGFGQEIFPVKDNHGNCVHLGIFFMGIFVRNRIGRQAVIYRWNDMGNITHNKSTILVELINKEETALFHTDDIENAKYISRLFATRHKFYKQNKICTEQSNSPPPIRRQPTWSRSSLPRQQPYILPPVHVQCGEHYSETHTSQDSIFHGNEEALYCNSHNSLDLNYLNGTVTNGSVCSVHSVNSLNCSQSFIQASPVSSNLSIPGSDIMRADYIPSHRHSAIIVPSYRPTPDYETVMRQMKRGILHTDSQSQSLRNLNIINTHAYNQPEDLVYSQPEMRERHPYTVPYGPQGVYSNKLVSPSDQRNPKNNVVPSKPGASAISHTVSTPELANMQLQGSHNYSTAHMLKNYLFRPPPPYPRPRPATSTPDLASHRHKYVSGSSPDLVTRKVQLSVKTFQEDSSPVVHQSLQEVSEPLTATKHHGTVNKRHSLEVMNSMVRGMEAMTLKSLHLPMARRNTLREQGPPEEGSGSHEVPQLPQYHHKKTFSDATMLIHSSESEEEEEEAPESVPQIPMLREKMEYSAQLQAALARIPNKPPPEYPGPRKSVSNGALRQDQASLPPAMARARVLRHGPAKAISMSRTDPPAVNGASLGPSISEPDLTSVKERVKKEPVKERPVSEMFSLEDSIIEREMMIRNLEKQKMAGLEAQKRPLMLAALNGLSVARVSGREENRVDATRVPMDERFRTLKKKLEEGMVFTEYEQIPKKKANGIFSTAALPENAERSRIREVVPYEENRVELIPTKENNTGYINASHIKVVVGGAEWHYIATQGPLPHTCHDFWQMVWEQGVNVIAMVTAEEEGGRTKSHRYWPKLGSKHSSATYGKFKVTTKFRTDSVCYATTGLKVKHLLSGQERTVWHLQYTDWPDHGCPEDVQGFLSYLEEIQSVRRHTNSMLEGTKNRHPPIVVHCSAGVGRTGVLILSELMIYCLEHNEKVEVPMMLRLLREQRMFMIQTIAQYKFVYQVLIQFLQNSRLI
Sequence of human Raf-1 Proto-Oncogene, serine/threonine Kinase (RAF1), RAF1 (gene 5894) (P04049 whole entry, looked up): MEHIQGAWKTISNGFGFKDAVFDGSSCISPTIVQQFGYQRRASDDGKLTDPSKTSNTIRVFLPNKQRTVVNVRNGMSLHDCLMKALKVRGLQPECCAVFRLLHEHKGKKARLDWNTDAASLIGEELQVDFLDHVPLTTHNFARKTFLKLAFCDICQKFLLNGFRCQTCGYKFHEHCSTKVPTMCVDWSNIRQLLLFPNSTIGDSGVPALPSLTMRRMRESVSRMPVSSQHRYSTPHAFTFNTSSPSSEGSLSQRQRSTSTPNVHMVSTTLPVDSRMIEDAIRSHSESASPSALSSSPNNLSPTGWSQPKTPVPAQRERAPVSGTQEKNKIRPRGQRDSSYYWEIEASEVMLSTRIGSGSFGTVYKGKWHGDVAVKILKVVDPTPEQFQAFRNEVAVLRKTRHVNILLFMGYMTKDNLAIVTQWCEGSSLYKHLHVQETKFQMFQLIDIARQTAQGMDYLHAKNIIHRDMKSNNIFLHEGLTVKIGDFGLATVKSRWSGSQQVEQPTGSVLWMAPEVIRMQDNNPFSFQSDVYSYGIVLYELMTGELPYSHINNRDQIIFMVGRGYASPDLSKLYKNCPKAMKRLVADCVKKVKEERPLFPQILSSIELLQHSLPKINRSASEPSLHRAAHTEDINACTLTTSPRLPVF

As for `O=C(O)COc1nc(Cl)c(Cl)cc1Cl`, the compound was classed as inactive in assay [1]. With `N#Cc1nn(-c2c(Cl)cc(C(F)(F)F)cc2Cl)c(N)c1S(=O)C(F)(F)F` (configuration not stated), the result in [2] was inactive. Take `O=C(Nc1ccccc1)Nc1ccnc(Cl)c1`: in assay [3], the result was inactive. The AC50 is the concentration giving half of the maximal activity seen. With `Fc1ccc(Oc2ccnc3cc(Cl)cc(Cl)c23)cc1`, in assay [3], the AC50 is 17 µM (active). Also, the compound was called inactive in assay [4]. Consider `CCOP(=S)(OCC)SCn1c(=O)oc2cc(Cl)ccc21`, for which the call in assay [5] was inactive.

Consider `CCCCNC(=O)OCC#CI`, for which the call in [5], in assay [6], in assay [4] and in assay [2] was inactive. Also, the AC50 in assay [7] was 11.9 µM (active) and 10.7 µM (active). `COc1ccc(C(c2ccc(OC)cc2)C(Cl)(Cl)Cl)cc1`: the call in assay [8] was inactive. With `COC(=O)C(C)Oc1ccc(Oc2ccc(Cl)cc2Cl)cc1` (configuration not stated), the outcome in assay [9] was inactive.

With `CCCC1COC(Cn2cncn2)(c2ccc(Cl)cc2Cl)O1` (configuration not stated), in assay [10], the result was inactive. `C#CCOS(=O)OC1CCCCC1Oc1ccc(C(C)(C)C)cc1` (configuration not stated): in assay [11], the call was inactive.

For `CON(C)C(=O)Nc1ccc(Cl)c(Cl)c1`, the outcome in assay [11] and in assay [12] was inactive.

As for `CC(C)(C)c1ccc(CSc2cnn(C(C)(C)C)c(=O)c2Cl)cc1`, the half-maximal activity concentration (AC50) in [13] was 17 µM (active).

In the case of `CCCN(CCC)c1c([N+](=O)[O-])cc(S(N)(=O)=O)cc1[N+](=O)[O-]`, the outcome in assay [14], in assay [5], in [15], in [2], in [16] and in assay [9] was inactive. Besides, the compound was classed as inactive in assay [17]. As to `CC(Oc1ccc(Cl)cc1Cl)C(=O)O` (configuration not stated), the call in [16] was inactive. Consider `CS/C(C)=N/OC(=O)N(C)SN(C)C(=O)O/N=C(\C)SC`, for which the AC50 in [7] is 6.69 µM (active). For `O=C(O)c1nc(Cl)ccc1Cl`, the compound was classed as inactive in assay [3].

Consider `CCNc1nc(Cl)nc(NC(C)C)n1`, for which the result in assay [15] was inactive. For the compound `CN(C)C(=S)SSC(=S)N(C)C`, the compound was classed as inactive in [18] and in [4]. The half-maximal activity concentration (AC50) in assay [7] was 6.68 µM (active). For `Cc1c(F)c(F)c(COC(=O)C2C(/C=C(\Cl)C(F)(F)F)C2(C)C)c(F)c1F` (configuration not stated), the outcome in assay [6] and in assay [13] was inactive.

In the case of `Cc1ccc(-c2c(Cl)nc(C#N)n2S(=O)(=O)N(C)C)cc1`, the call in assay [11], in assay [18] and in assay [9] was inactive.
